# Values joined by “and” are separate entries in the source; they are usually repeats but may differ in a detail not shown here. Identical values can stand only once. The panel holds about 83,000 compounds, 20% with a hit somewhere; the sample as a whole holds those more often.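 For each line, cells grew in 96-well plates with the test compound present at a single concentration for 48 hours.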 Values without a mark were called inactive. Active and inactive are the calls of the source. How the source made its calls: active means growth percent below 10; inactive means the rest.
# What was measured:
# Assay in all cases: NCI-60 one-dose screen, 48 h (100 = growth as untreated, 0 = no growth, -100 = all killed)
# Settings in all cases: 10 µM unless noted
# DU-145 prostate = system: DU-145 prostate
# K-562 leukemia = system: K-562 leukemia
# MALME-3M melanoma = system: MALME-3M melanoma
# MDA-MB-231 breast = system: MDA-MB-231 breast
# RXF 393 renal = system: RXF 393 renal
# SF-268 CNS = system: SF-268 CNS
# SF-295 CNS = system: SF-295 CNS
# SF-539 CNS = system: SF-539 CNS
# UACC-257 melanoma = system: UACC-257 melanoma
# M14 melanoma = system: M14 melanoma
# HCT-15 colon = system: HCT-15 colon
# HT29 colon = system: HT29 colon
# SNB-75 CNS = system: SNB-75 CNS
# SNB-19 CNS = system: SNB-19 CNS
# PC-3 prostate = system: PC-3 prostate
# SK-MEL-5 melanoma = system: SK-MEL-5 melanoma
# UACC-62 melanoma = system: UACC-62 melanoma
# LOX IMVI melanoma = system: LOX IMVI melanoma
# SK-MEL-28 melanoma = system: SK-MEL-28 melanoma
# U251 CNS = system: U251 CNS
Compound,growth (DU-145 prostate),growth (K-562 leukemia),growth (MALME-3M melanoma),growth (MDA-MB-231 breast),growth (RXF 393 renal),growth (SF-268 CNS),growth (SF-295 CNS),growth (SF-539 CNS),growth (UACC-257 melanoma),growth (M14 melanoma),growth (HCT-15 colon),growth (HT29 colon),growth (SNB-75 CNS),growth (SNB-19 CNS),growth (PC-3 prostate),growth (SK-MEL-5 melanoma),growth (UACC-62 melanoma),growth (LOX IMVI melanoma),growth (SK-MEL-28 melanoma),growth (U251 CNS)
C[N+]12CCC34C5=CC(=O)C(=O)C=C5[N+]5(C)C(=O)CC6OCC=C(C1)C(CC32)C6C45 (stereo unspecified),102%,97.6%,99.4%,97.6%,93.1%,111%,93%,97.5%,113%,118%,103%,104%,109%,104%,106%,97.5%,106%,118%,108%,
Cc1cc(N(CCCl)CCCl)ccc1/C=N\NC(=O)c1cccnc1,75.6% and 75.4%,85.2% and 91.8%,107%,112% and 94.5%,100% and 85.6%,80.4% and 72.5%,49.6%,54.2% and 73.7%,84.9% and 88.6%,96% and 92.1%,93% and 85.1%,90.9% and 101%,71.5% and 86.4%,94.1% and 105%,84.3% and 77.6%,88.8% and 79.1%,45% and 60.5%,69.4%,108% and 97.8%,
CC1(C)C2CCC1(CS(=O)(=O)O)C(=O)C2 (stereo unspecified),109% and 125%,99.8% and 123%,85.1% and 105%,94.9% and 108%,137% and 123%,107% and 105%,101% and 100%,91% and 112%,99.5% and 96.6%,98% and 105%,91.7% and 104%,98.2% and 108%,95% and 82.9%,101% and 109%,,105% and 115%,88.3% and 93.2%,77.1% and 100%,,90.8% and 101%
O=C(NC(Cl)=C(Cl)Cl)P(=O)(c1ccccc1)c1ccccc1,118%,121%,104%,98.9%,100%,110%,72.9%,106%,110%,111%,105%,112%,92.3%,96.1%,103%,98.5%,102%,101%,99.6%,
CCC1(CCSC#N)C(=O)NC(=O)NC1=O,106%,86.5%,86.2%,106%,117%,97.2%,100%,94.9%,98.9%,94.6%,99.6%,100%,97.1%,101%,,100%,104%,101%,110%,93.9%
O=C(Cc1ccccc1)NC(O)C(Cl)(Cl)Cl (stereo unspecified),118%,98.3%,115%,106%,105%,104%,103%,108%,103%,101%,118%,99.3%,86.1%,95%,106%,105%,97.9%,101%,110%,
CC12CCC3C(CCC4CC(O)CCC43C)C1CCC2=O (stereo unspecified),103%,103%,102%,111%,133%,116%,94.8%,99.1%,-10.3% (active),98.8%,91.4%,102%,109%,112%,99.6%,101%,98.9%,92%,189%,
O=C(CBr)OCCOC(=O)CBr,84.2%,62.5%,76.3%,80.6%,-7.57% (active),89.9%,104%,112%,83.1%,81%,72.4%,92.5%,91.2%,104%,,99.3%,81.4%,37.1%,79.5%,87.4%
Cc1nc2ccccc2c(=O)n1-c1ccccc1F,109%,104%,112%,107%,96.5%,100%,98.3%,95.4%,77%,99.4%,103%,103%,82.1%,104%,86.6%,100%,105%,103%,111%,
N#CCN(CC#N)[N+](=O)[O-],107%,105%,111%,103%,106%,102%,110%,102%,113%,97%,108%,103%,89.8%,99.1%,,103%,,109%,106%,104%
C/C=C(/C)C(=O)O[C@H]1CC[C@@]2(C)[C@@H]3CC[C@H]4[C@]5(O)C[C@H](O)[C@@]6(O)[C@@H](CN7C[C@@H](C)CC[C@H]7[C@@]6(C)O)[C@]5(O)C[C@@]42O[C@@]13O,138%,136%,92.7%,130%,108%,116%,100%,111%,102%,102%,98.4%,92.4%,79.9%,112%,,102%,127%,104%,124%,103%
CNC(=O)Oc1ccc(Cl)cc1SSc1cc(Cl)ccc1OC(=O)NC,96.7%,63.1%,78.2%,78.3%,107%,65.8%,75.7%,98.2%,79%,112%,72.7%,106%,86.8%,86.8%,,43.4%,,85.8%,82%,52.7%
Nc1ccc2c(c1)Cc1cc(N)ccc1-2,107%,112%,85.7%,75.6%,87.9%,95.4%,100%,96.8%,91.3%,92.7%,85.3%,98.8%,74%,103%,84.9%,95.8%,,105%,92.6%,
C[C@@H]1C/C=C\C(=O)O[C@H](/C=C/C#C/C=C/C(C)(C)[C@@H](O)c2cccc(O)c2Br)[C@@H](C)/C=C/[C@H](C)C[C@H](OC(N)=O)C1,47.6%,6.76% (active),28.4%,2.09% (active),27.4%,40.4%,-6.34% (active),30.6%,-11.1% (active),0.391% (active),2.46% (active),5.59% (active),32.7%,53.6%,33.5%,-61.5% (active),-41.8% (active),-2.94% (active),,

# Reference: PubChem BioAssay (NCI)
